From PubChem BioAssay
PfHsp90 yeast 2: growth inhibition of PfHsp90-expressing yeast, primary screen, antimalarial PfHsp90 inhibitor project, S. cerevisiae, BacTiter-Glo luminescence, single point, set 2 | inhibition, % at 9.4 µM | 310,000 compounds, 0.32% hits | BacTiter-Glo ATP, 48 h; yeast lacking PDR1 and PDR3 efflux regulators | AID 504621, 2011;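 active means every replicate shows inhibition above about 80%, whatever the replicate mean, limit read from the data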;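 further: 0% = DMSO neutral controls and 100% = 20 µM radicicol positive controls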
CASP6 VEID inh: human caspase-6 inhibitors, primary screen, biochemical, VEID-R110 fluorescence, single point, set 2. P55212. purified caspase-6, Z-VEID-R110 cleavage fluorescence. inhibition, % at 12.5 µM. 350,000 compounds, 0.53% hits;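 active means mean inhibition across replicates at least about 35%, with every replicate also reaching that limit, limit read from the data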;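 further: 0% = median of neutral control wells and 100% = no fluorescence left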
Target sequence (P55212 24-179 limits assumed): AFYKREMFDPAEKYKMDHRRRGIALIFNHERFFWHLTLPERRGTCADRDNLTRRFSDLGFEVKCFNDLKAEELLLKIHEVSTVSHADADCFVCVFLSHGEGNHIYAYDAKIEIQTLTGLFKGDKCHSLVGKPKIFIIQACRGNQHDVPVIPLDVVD
Target sequence (P55212 194-293 limits assumed): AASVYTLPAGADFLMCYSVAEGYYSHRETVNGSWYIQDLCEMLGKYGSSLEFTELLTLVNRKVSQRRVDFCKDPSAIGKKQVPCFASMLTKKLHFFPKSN
NSD2 inh: NSD2 histone methyltransferase inhibitors, primary screen, biochemical, AlphaScreen, single concentration, set 2 | 310,000 compounds, 0.54% hits | Histone-lysine N-methyltransferase NSD2 (Homo sapiens), O96028 | NSD2 peptide methylation, 120 min | inhibition, % at 12.5 µM | AID 743445, 2014; in the data active means inhibition above about 50%
ARNT-TACC3 inh: disruptors of ARNT/TACC3 protein interaction, primary screen, biochemical, AlphaScreen, single concentration. 390,000 compounds, 0.66% hits. Transforming acidic coiled-coil-containing protein 3 (Homo sapiens), Q9Y6A5. AID 623870, 2012. inhibition, % at 9.99 µM. AlphaScreen His-ARNT PAS-B/GST-TACC3 binding, luminescence; TACC3 fragment carries E629A point mutation;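 active means mean inhibition of replicates at least 50% and at least half of replicates each reaching 50%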;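 further: 0% = complete ARNT plus TACC3 wells and 100% = ARNT alone without TACC3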
SIRT5 inh: SIRT5 desuccinylase inhibitors, primary screen, biochemical, fluorescence imaging, single point, set 5; NAD-dependent protein deacylase sirtuin-5, mitochondrial (Homo sapiens), Q9NXA8; Purified SirT5, succinyl-peptide AMC, trypsin-coupled fluorescence; inhibition, % at 15 µM; 330,000 compounds, 1.1% hits; AID 652115, 2013; in the data active means inhibition above about 15%
Target sequence (Q9NXA8 whole entry, looked up): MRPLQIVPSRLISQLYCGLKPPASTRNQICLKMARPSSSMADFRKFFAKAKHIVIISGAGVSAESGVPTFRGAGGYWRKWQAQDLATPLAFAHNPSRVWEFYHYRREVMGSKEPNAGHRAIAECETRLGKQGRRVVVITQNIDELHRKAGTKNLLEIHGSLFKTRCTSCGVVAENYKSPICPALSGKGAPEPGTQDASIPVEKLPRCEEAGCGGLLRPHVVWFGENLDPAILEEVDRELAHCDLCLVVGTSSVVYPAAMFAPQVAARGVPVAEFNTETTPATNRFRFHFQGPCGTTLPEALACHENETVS
The depositor's hits bear a star; · = not tested or not shown; ! = a repeat was not active. Rows were chosen to be rich in hits. Some 2.1% of all compounds tested hit in one or more screens of this group.

SMILES | PfHsp90 yeast 2 | CASP6 VEID inh | NSD2 inh | ARNT-TACC3 inh | SIRT5 inh
C[C@H]1CN([C@@H](C)CO)C(=O)c2cccc(NC(=O)c3ccc(-c4nccs4)cc3)c2O[C@H]1CN(C)S(C)(=O)=O | · | -1 | · | -3 | 17*
C[C@@H]1CCCCO[C@H](CN(C)Cc2ccccc2)[C@H](C)CN([C@H](C)CO)C(=O)c2cc(NC(=O)CCC(F)(F)F)ccc2O1 | · | -1 | · | 0 | 19*
CC(=O)c1cc(CC(=O)N2CCc3c([nH]c4ccccc34)C2c2ccccn2)cs1 (stereo unspecified) | -29 | 0 | -3 | 12 | -2
CC(=O)NC(=S)NNC(=O)CCc1ccccc1 | -8 | -7 | -4 | 34 | -3
CCC(=O)N1CC2(CCN(C(=O)c3cccnc3)CC2)c2c([nH]c3cc(OC)ccc23)[C@@H]1CO | · | 4 | · | · | -5
O=C(/C=C\c1ccco1)NC(=S)Nc1ccccc1O | -65 | 49* | · | 1 | 3
C=CCNc1nc(Nc2cc(Cl)ccc2OC)nc(OC)n1 | -3 | 39* | -1 | -3 | 1
COC(=O)c1ccc2c(c1)NC(=O)CS2 | 22 | 0 | 2 | -5 | 0
COC1=C(Br)C(=O)c2ncccc2C1=O | 15 | 98* | · | 47* | 4
COc1cc(C(=O)N/N=C/c2ccccn2)cc(OC)c1OC | -6 | 2 | -4 | 48* | 4
Cc1noc(C)c1NC(=O)N(C)C[C@H]1Oc2ncc(/C=C/c3ccccc3)cc2C(=O)N([C@@H](C)CO)C[C@@H]1C | · | 0 | · | -3 | -15
CC(C)=NNc1cc([N+](=O)[O-])cc2c1C(=O)N(C)S2=O (stereo unspecified) | -13 | 40* | 10 | 14 | -7
Cc1ccc(S(=O)(=O)Nc2ccc3c(c2)CC(=O)N([C@H](C)CO)C[C@@H](C)[C@H](CN(C)C(=O)NC(C)C)O3)cc1 | · | -1 | · | -1 | -4
COCC(=O)Nc1ccc2c(c1)C(=O)N(C)C[C@@H](OC)[C@@H](C)CN(Cc1ccccc1F)[C@@H](C)CO2 | · | -4 | · | -3 | 7
COc1ccc(NC(=O)Nc2ccc3c(c2)C(=O)N([C@@H](C)CO)C[C@@H](C)[C@H](CN(C)Cc2ccc(C(=O)O)cc2)O3)cc1 | · | -1 | · | -5 | -4
C[C@@H]1CN([C@@H](C)CO)S(=O)(=O)c2ccc(/C=C/c3ccccc3)cc2O[C@H]1CN(C)C(=O)c1ccc2c(c1)OCO2 | · | 0 | · | 1 | 27*
Fc1ccc(N=C2NN=C(c3cc(F)ccc3F)CS2)cc1 | -103 | 0 | -4 | 9 | 6
COC(=O)c1c(NC(=O)/C=C/C(=O)O)sc(C)c1-c1ccc(C(C)C)cc1 | 11 | 37* | 19 | -8 | 5
C[C@@H]1CCCCO[C@@H](CN(C)Cc2ccncc2)[C@H](C)CN([C@H](C)CO)C(=O)c2cc(NC(=O)Nc3ccc4c(c3)OCO4)ccc2O1 | · | -4 | · | 4 | -1
O=S(=O)(CCc1ccncc1)c1ccc(Cl)cc1 | -12 | -4 | 7 | -7 | 27*
c1ccc(CNc2nc(-c3ccccn3)nc3ccccc23)cc1 | -15 | 12 | 38 | 70* | -2
C[C@@H]1CCCCO[C@H](CN(C)S(=O)(=O)c2ccc(Cl)cc2)[C@@H](C)CN([C@@H](C)CO)C(=O)c2cc(NS(=O)(=O)c3cn(C)cn3)ccc2O1 | · | 2 | · | -2 | 5
CCOc1ccc(NC(=O)CN2C(=O)S/C(=C/c3cccn3C)C2=O)cc1 | 21 | 1 | -6 | 6 | 112*
Cc1noc(C)c1NC(=O)N[C@H]1C=C[C@H](CC(=O)Nc2ccccc2)O[C@H]1CO | · | -1 | · | -1 | 7
CCOC(=O)N1CCN(S(=O)(=O)c2ccc(C(=O)Nc3nnc(CC)o3)cc2)CC1 | -25 | · | 2 | -1 | ·
SMILES | PfHsp90 yeast 2 | CASP6 VEID inh | NSD2 inh | ARNT-TACC3 inh | SIRT5 inh
CN1CCN(C(=O)C[C@H]2C[C@@H]3c4cc(NC(=O)c5cccnc5)ccc4O[C@@H]3[C@@H](CO)O2)CC1 | · | · | · | 6 | ·
COc1ccc(/C(O)=C2/C(=O)C(=O)N(CCCN3CCOCC3)C2c2ccc(OC)cc2)cc1 (stereo unspecified) | 2 | 3 | · | 4 | 81*
COCC(=O)N[C@@H]1CC[C@H](CC(=O)NCc2ccc(Cl)cc2)O[C@H]1CO | · | 1 | · | -1 | 8
Cc1ccc(CNC(=O)C2CCCN(c3nc4ccsc4c(=O)s3)C2)cc1 (stereo unspecified) | -1 | -2 | -4 | -4 | 18*
COc1ccc(OC)c(NC(=O)CSc2nnc(CNC(=O)c3ccco3)o2)c1 | 4 | · | · | 1 | ·
Cc1ccc(-c2onc3ccc(C(=O)/C=C/N(C)C)cc23)cc1 | 119* | 5 | -1 | 5 | 0
C[C@H]1CN([C@@H](C)CO)C(=O)c2cccc(NS(=O)(=O)c3cccs3)c2O[C@@H]1CN(C)C(=O)Nc1ccc(F)cc1 | · | 6 | · | -6 | -5
COc1cc(CCC(=O)N2CCN(c3ccccc3)CC2)cc(OC)c1OC | 14 | 1 | -6 | -15 | 29*
Cn1cnc(CCNC(=O)C[C@H]2CC[C@@H]3[C@H](COC[C@H](O)CN3C(=O)C3CCCC3)O2)c1 | · | 0 | · | 8 | 35*!
C[C@@H]1CCCCO[C@H](CN(C)Cc2ccc(Cl)c(Cl)c2)[C@@H](C)CN([C@H](C)CO)C(=O)c2cc(NC(=O)c3ccncc3)ccc2O1 | · | 0 | · | -3 | 0
O=C(Nc1ccccc1)NN(C(=O)CCl)c1ccccc1 | -5 | 50* | 6 | · | 1
CN(C)/C=C/C(=O)c1ccc2noc(-c3ccc(F)cc3)c2c1 | 59 | 4 | 0 | -1 | -3
CC(C)NC(=O)Nc1ccc2c(c1)C(=O)N([C@H](C)CO)C[C@@H](C)[C@@H](CN(C)Cc1ccc(Cl)c(Cl)c1)O2 | · | -1 | · | 7 | 4
COc1ccc(CN(C)C[C@H]2OCCCC[C@@H](C)Oc3ccc(NC(=O)Nc4ccc(C(F)(F)F)cc4)cc3C(=O)N([C@H](C)CO)C[C@H]2C)cc1 | · | -2 | · | 17 | 12
COc1ccc(CN(C)C[C@H]2OCCCC[C@@H](C)Oc3ccc(NS(=O)(=O)c4ccc(C)cc4)cc3C(=O)N([C@@H](C)CO)C[C@@H]2C)cc1 | · | 2 | · | -13 | 0
